Akt phos inh: HTS Assay for Inhibitors of Akt Phophorylation: Primary Screen. Neuro2A IGF-stimulated pAkt S473 HTRF, 20 min; active compounds read low. activity change, % for hits at 50 µM. 0.32% of 360,000 active; in the data active = activity change below about -80%
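Single-point screen (50 µM final compound) in Neuro2A cells stimulated 20 min with 6 nM IGF at 37 deg C. After lysis, Ser473-phosphorylated Akt read by HTRF (ex 330 nm, em 615/665 nm) as the 665/615 ratio.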
TSHR antagonist: Antagonists of the Thyroid Stimulating Hormone Receptor: HTS campaign; Thyrotropin receptor (Homo sapiens), P16473; TSHR-expressing cells, TSH-stimulated cAMP HTRF, 2 h; active compounds read low; activity change, negative = inhibition, % at 11.5 µM; 0.2% of 330,000 active;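 active = activity change below a set negative limit, meaning inhibition stronger than a set level, cut at about -70% in these data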
Target sequence (P16473 whole entry, looked up): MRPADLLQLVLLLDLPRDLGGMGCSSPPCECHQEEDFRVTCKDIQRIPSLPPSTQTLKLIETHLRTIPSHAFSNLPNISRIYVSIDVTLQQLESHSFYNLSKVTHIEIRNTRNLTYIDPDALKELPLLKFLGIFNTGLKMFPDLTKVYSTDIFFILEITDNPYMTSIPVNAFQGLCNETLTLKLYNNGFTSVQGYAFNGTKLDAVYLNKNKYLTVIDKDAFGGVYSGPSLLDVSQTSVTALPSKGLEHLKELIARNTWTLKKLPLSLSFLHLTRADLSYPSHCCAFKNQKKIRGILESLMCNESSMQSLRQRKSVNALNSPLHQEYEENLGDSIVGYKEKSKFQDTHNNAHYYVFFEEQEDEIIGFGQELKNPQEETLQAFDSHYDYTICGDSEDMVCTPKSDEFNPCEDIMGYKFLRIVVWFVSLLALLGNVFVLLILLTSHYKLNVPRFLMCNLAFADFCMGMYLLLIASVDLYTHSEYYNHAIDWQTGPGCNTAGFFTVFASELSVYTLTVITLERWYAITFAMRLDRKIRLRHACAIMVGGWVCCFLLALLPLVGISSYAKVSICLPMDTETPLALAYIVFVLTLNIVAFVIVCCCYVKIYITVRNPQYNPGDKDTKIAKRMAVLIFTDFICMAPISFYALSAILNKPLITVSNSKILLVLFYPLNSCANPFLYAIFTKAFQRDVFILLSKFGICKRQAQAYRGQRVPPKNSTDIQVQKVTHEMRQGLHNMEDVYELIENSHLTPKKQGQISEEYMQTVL
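Antagonism was scored as loss of TSH-driven cAMP in TSHR cells, stimulated with 4nM TSH (EC80) for 2 hours at 37 deg C and detected by homogeneous HTRF competition immunoassay.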
CCT chaperon mod: High-Throughput Screening for Modulators of Cytosolic Chaperonin Activity. 0.3% of 360,000 active. purified chaperonin ATPase assay, HTRF ADP detection, 30 min. activity change, % (concentration not given with the values), hits read low; in the data active = activity change below about -30%
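First, chaperonin was dispensed at 40 nM or 20 nM final depending on batch activity. Next, compounds were pinned at 76 uM and ATP added at 10 uM. After 30 min at 37 °C, ADP detection reagents ran 30 min at ambient temperature.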
TCR act: Activators of T cell receptors: qHTS campaign; primary human leukocytes, anti-CD3, IL-2 HTRF, 48 h; Potency, µM (highest dose often 9.22 µM), hits mostly activators; 330,000 tested, under 10 active; AID 504894, 2011; active = well fitted activation curve with a large enough effect
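1) Mix primary human leukocytes, a-CD3 beads and compound. 2) Incubate 48 hr. 3) Add HTRF IL-2 reagents (a-IL-2-K, a-IL-2-d2).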
Hits are given with their value; 0 = inactive; - = no result shown; ! = not confirmed by another sample. Most compounds without a hit are left out; they make up all but 0.74% or so of the library.

SMILES	Akt phos inh	TSHR antagonist	CCT chaperon mod	TCR act
CCSc1nnc(NC(=O)c2ccco2)s1	-112.3%	0	0	0
COc1ccc(C(=O)Nc2ccc(S(=O)(=O)Nc3onc(C)c3C)cc2)c(OC)c1	0	0	-35	0
CSCCC(NC(=O)c1ccco1)C(=O)NCc1ccc2c(c1)OCO2 (stereo not given)	0	0	0	0
O=C(C/C=N/OCc1ccc(F)cc1Cl)c1cnc(-c2ccccc2)s1	-97%	0	0	0
COc1ccc(C(=O)O)c(OC)n1	0	0	0	0
COc1ccc2nc(CNC(=O)C3CCC(=O)N(CCc4ccccc4)C3)[nH]c2c1 (stereo not given)	0	0	-56.3	0
O=C(CN1CCN(Cc2ccccc2)CC1)N1CCCc2c1c(=O)oc1ccc(O)cc21	0	0	0	0
Cc1cc(C)c(NC(=O)CSCc2c(C)noc2C)c(C)c1	0	0	0	0
C[N+](C)(C)CC(=O)N1CCN(c2ccc3ccccc3n2)CC1	0	0	0	0
CCCC(C)c1nc(C(N)=O)c2[nH]c(=O)n(-c3ccc(OC)cc3OC)c2n1 (stereo not given)	-	0	-78	0
O=C(c1ccccc1)c1c[nH]c(C(=O)NCc2cccnc2)c1	-100%	0	0	0
CC(C)N(C(=O)c1ccc(C(=O)Nc2ccc([N+](=O)[O-])cc2)cc1)C(C)C	0	0	-31.9	-
COc1ccccc1CNC(=O)c1cc2sccc2n1C	0	0	0	0
COC(CNC(=O)c1ccc2c(c1)ncn2C1CCCCCC1)OC	0	0	0	0
O=C(C/C=N/OCc1ccccc1F)c1cnc(-c2ccc(Cl)cc2)s1	0	0	0	0
O=C(CN1CCCC1)Nc1ccccc1Sc1ccc(Cl)cc1	0	0	-35.0	0
COCc1cc(CNC(=O)C2CCC(=O)N(Cc3ccccc3OC)C2)[nH]n1 (stereo not given)	0	0	0	0
CN(C)c1ccc(/C=C/c2ccncc2)cc1	0	0	0	0
COc1ccc(C)cc1Nc1c2c(nc3ccccc13)CCC2	0	0	-34	0
S=c1[nH]nc(-c2ccccc2)n1C1C=CCCC1 (stereo not given)	0	-71	0	0
COc1ccc(C(=O)Nc2ccc(Cl)c(Cl)c2)c(OC)n1	-129%	0	0	0
COC(=O)C1=C(C)N(Cc2ccccc2)C(=S)N[C@H]1CCc1ccccc1	-	0	-	-
CS/C(Nc1cc(Cl)ccc1Cl)=C(/C#N)C(=O)c1ccco1	0	0	0	0
CC(=O)NC12CC3CC(C1)CC(C(=O)N1CCN(S(=O)(=O)c4ccccc4C#N)CC1)(C3)C2	0	-	0	0
CC(C)Oc1ccc(C(=O)NCCNC(=O)c2ccco2)cc1	0	-94	0	0
SMILES	Akt phos inh	TSHR antagonist	CCT chaperon mod	TCR act
Cc1ccc(S(=O)(=O)NC(=O)C2(C)CCN2C(=O)C2CC2)cc1 (stereo not given)	0	-	0	-
O=C(COC(=O)C(O)c1ccccc1)c1ccc2c(c1)OCCO2 (stereo not given)	0	0	-38.7	0
O=C(Cc1cccs1)NCc1cccnc1	-93%	0	0	0
O=C(Cc1cccs1)NCc1cccs1	0	0	0	-
CCN(CC)C(=O)Cn1cc(S(=O)(=O)Cc2cccc([N+](=O)[O-])c2)c2ccccc21	0	0	0	0
CN(Cc1ccccc1)c1nc2c(c(=O)[nH]c(=O)n2C)n1CCOc1ccccc1	-124.2%	0	0	0
O=C(Nc1ccc2c(c1)OCO2)N1CCN(Cc2ccco2)CC1	0	0	0	0
Cc1cccc(C(P(=O)(c2ccccc2)c2ccccc2)P(=O)(c2ccccc2)c2ccccc2)n1	0	0	0	0
Cc1ccccc1CS(=O)(=O)c1ncc(Cl)c(C(=O)Nc2ccc(F)cc2)n1	-	-74	0	0
Cc1cc(C(=O)NCc2cccnc2)no1	0	0	-31	-
O=[N+]([O-])c1ncccc1OCc1ccc(Cl)c(Cl)c1	0	0	0	0
Cc1ccc(N(Cc2cc3ccc(C)cc3[nH]c2=O)C(=O)c2ccco2)c(C)c1	0	0	0	0
Cn1c(=O)[nH]c(=O)c2c1nc(OC(=O)c1ccccc1)n2CC(O)COc1ccccc1 (stereo not given)	-126.1%	0	0	0
CCN(C[C@H]1N[C@@](C)(C(=O)OC)[C@H]2C(=O)N(Cc3ccccc3)C(=O)[C@@H]12)C(=O)c1ccc(F)cc1	0	0	-34	0
CCOc1cc(N2CCOCC2)c(OCC)cc1NC(=O)c1cnccn1	0	0	0	0
Cn1c(OCC2CCCO2)nc2cc(-c3ccccc3)sc2c1=O (stereo not given)	-	-	-47.9	-
COC(=O)Nc1nc(-c2ccccc2)c(C(=O)c2ccc(Cl)cc2)s1	-86%	0	0	0
COc1ccccc1C(=O)NCc1ccccc1	-106%	0	0	0
CC(NC(=O)c1cccs1)c1n[nH]c(=S)n1C (stereo not given)	0	0	0	0
Cc1ccc(NC(=O)CN(C)C(=O)c2cc(S(=O)(=O)N(C)C)ccc2N2CCCC2)cc1	0	0	0	0
Cc1c(N2C(=O)c3cccc4cccc(c34)C2=O)cnn1C	0	0	0	0
CC(=O)N1c2ccc(S(=O)(=O)N3CCC(C(=O)N4CCN(c5ccc(Cl)cc5)CC4)CC3)cc2CC1C (stereo not given)	0	0	0	0
CCC(=Nc1ccc(Cc2ccncc2)cc1)c1c(O)n(C)c(=O)n(C)c1=O	-120.7%!	0	0	0
Cc1nn(-c2ccc(N3CCOCC3)nn2)c(C)c1CCC(=O)NCc1ccccc1	0	0	0	0
CC1(C)CC(c2csc(N)n2)CCO1 (stereo not given)	0	0	-39.2	0
SMILES	Akt phos inh	TSHR antagonist	CCT chaperon mod	TCR act
O=C1CN(S(=O)(=O)c2ccc([N+](=O)[O-])cc2)CC(=O)N1	0	0	-51.8	0
CC(=O)c1sc(NC(=O)C(C)C)nc1C	0	0	0	0
COc1ccc(C(=O)Nc2ccnn2C2CCN(Cc3ccccn3)CC2)cc1	0	0	-35.3	0
O=C(C[n+]1ccc(/C=C/c2ccccc2)cc1)c1ccc2c(c1)OCCO2	0	0	-66.3	0
Cc1c(C(=O)N2CCNCC2)oc2ccccc12	0	0	0	0
COc1ccc(S(=O)(=O)NC(C(=O)OCC(=O)Nc2ccc(N3CCOCC3)cc2)C(C)C)cc1 (stereo not given)	0	-	0	0
CC12CCC(=O)N1C(C(=O)NCCN1C(=O)S/C(=C\c3ccc(F)cc3)C1=O)CS2 (stereo not given)	0	0	0	0
Cc1cc2oc(=O)cc(Cn3ncc(Cl)c(Cl)c3=O)c2cc1Cl	0	0	-48	0

From PubChem
